{
  "source": "PubChem BioAssay",
  "note": "Unmarked numbers belong to inactive results. Active and inactive are the calls of the source. Cut-off read from the data, not from the text of the source: active = inhibition above about 44%; inactive = the rest.",
  "data": [
    {"molecular_target": "Steroidogenic factor 1 (Homo sapiens) (UniProt Q13285)", "sequence (Q13285 whole entry, looked up)": "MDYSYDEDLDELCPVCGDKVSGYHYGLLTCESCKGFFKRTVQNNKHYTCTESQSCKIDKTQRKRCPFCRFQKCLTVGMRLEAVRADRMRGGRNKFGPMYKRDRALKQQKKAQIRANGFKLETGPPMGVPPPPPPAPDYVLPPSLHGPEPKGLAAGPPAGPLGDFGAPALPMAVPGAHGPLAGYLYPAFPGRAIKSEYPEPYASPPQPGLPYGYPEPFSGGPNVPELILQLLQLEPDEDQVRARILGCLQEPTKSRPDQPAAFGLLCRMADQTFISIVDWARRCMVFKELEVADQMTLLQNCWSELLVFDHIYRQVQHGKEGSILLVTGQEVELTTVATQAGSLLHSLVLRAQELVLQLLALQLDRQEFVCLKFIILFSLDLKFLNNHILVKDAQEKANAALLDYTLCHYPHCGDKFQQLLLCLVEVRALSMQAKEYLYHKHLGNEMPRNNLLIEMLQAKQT", "assay": "inverse agonism at SF1 nuclear receptor – cell-based, luminescence, high throughput, counter-screen for LRH-1 inverse agonist project (AID 651614);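 note: cells cotransfected with StAR promoter reporter and SF1 expression vector; 0% = vehicle on cells with receptor and 100% = vehicle on cells lacking receptor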", "conditions": "cell-based SF1 luciferase reporter, at 3.6 µM, active compounds read high", "values": [
      {"smiles": "COc1ccc(-c2cc(C(F)F)n3ncc(C(=O)N4CCc5ccccc5C4)c3n2)cc1", "inhibition": "56.7% (active)"},
      {"smiles": "Cc1cc(NCCCCCCCNc2cc(C)nc3cc([N+](=O)[O-])ccc23)c2ccc([N+](=O)[O-])cc2n1", "inhibition": "40.3%"},
      {"smiles": "CC(=O)c1ccc(NC(=O)COc2ccccc2C(=O)Nc2ccccc2)cc1", "inhibition": "45.9% (active)"},
      {"smiles": "CCN1CCN(c2ccc(S(=O)(=O)N3CCCCC3)cc2NC(=O)/C=C/c2ccc([N+](=O)[O-])cc2)CC1", "inhibition": "49.4% (active)"},
      {"smiles": "O=C(NCc1cccnc1)c1ccc(NC(=O)c2ccc(Br)cc2)cc1", "inhibition": "91.9% (active)"},
      {"smiles": "Cn1c(=O)c2c(nc(CN3CCOCC3)n2CC(=O)c2ccccc2)n(C)c1=O", "inhibition": "1.97%"},
      {"smiles": "c1ccc(-c2nc(NCc3cccnc3)c3oc4ccccc4c3n2)cc1", "inhibition": "60.6% (active)"},
      {"smiles": "Cc1ccccc1C(=O)NC1CCN(CC(=O)Nc2ccc(Br)cc2)CC1", "inhibition": "53.4% (active)"},
      {"smiles": "CN(C)S(=O)(=O)c1ccc(C(=O)NCc2ccc3[nH]c4c(c3c2)CCCC4)cc1", "inhibition": "54.4% (active)"},
      {"smiles": "COc1ccc(-c2nnc(NC(=O)c3ccc([N+](=O)[O-])o3)o2)c(OC)c1", "inhibition": "57% (active)"},
      {"smiles": "Cc1cc(Cl)ccc1NC(=O)CN1C(=O)C(=O)N(C2CCCC2)C1=O", "inhibition": "43.8% (active)"},
      {"smiles": "COc1ccc(N2CCN(C(=O)c3ccc(CNS(=O)(=O)c4cccc(OC)c4)cc3)CC2)cc1", "inhibition": "29.5%"},
      {"smiles": "CCC(NC(=O)c1cc(COc2cc(C)c(Cl)c(C)c2)on1)c1ccncc1", "note": "(centres undefined)", "inhibition": "50.9% (active)"},
      {"smiles": "O=C(CCl)Nc1ccc2c(c1)OCO2", "inhibition": "62.4% (active)"}
    ]}
  ]
}
